For 40 molecules, growth results are on record in PubChem BioAssay (NCI).

About 83,000 compounds went through this panel and 20% of them were active in at least one assay; those are over-represented in the sample as a whole.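 A percent growth of 40 corresponds to 60% growth inhibition; 0 means no net growth; -100 means all cells died. Active threshold: below 10.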 A number with no mark means an inactive call. Active and inactive are the calls of the source.

The assay concerns MDA-MB-468 breast. The assay can be described thus: NCI-60 one-dose screen, 48 h (100 = growth as untreated, 0 = no growth, -100 = all killed). Particulars: 10 µM unless noted.
For the molecule `CN1CCN(C(=O)C(C)(C)c2ccc(C(=O)Nc3cn4cc(-c5ccncc5)ccc4n3)cc2)CC1`, the growth is -16.2% (active). The same measure for `Cc1cc2nc3c(=O)[nH]c(=O)nc-3n(CC=O)c2cc1C`: 95.8%; for `CCC(=O)N1C/C(=C/c2ccc(Cl)cc2)C(=O)/C(=C/c2ccc(Cl)cc2)C1`: -84.5% (active); for `CC(C)CN1CC(C(=O)Nc2ccc3c(c2)-c2ccccc2C3)CC1=O` (stereo not given): 60.5% [50 µM].

As to `COc1ccc(/C(C)=C(\c2ccc(Cl)cc2)c2ccc(OCCN(C)C)cc2)cc1F`, the growth was 66.2%. On to `CCc1cnn2c(NCc3ccc[n+]([O-])c3)cc(N3CCCC[C@H]3CCO)nc12`, for which the growth is -56.3% (active). Take `COc1ccc2[nH]c3nc4cnccc4cc3c2c1`: the growth was 117%. Under `O=C(Nc1cc(Cl)cc(Cl)c1)Nc1nc2ccc([N+](=O)[O-])cc2s1` stands -24.1% (active); under `Cc1[nH]c(C(=O)Nc2ccc(C(=O)NCCN)cc2OC(C)C)c(Cl)c1Cl`, -43.6% (active); under `COc1ccc2c(c1)c(-c1nc(-c3cn(C)c4ncccc34)cs1)cn2CCN`, 16.1%. Take `CC[n+]1c(C)ccc2cc(C)ccc21`: the growth is 58.1%. Under `NS(=O)(=O)c1ccc(Nc2nc3n[nH]c(Nc4ccccc4)c3c(=O)[nH]2)cc1` stands 108%. With `CCn1cc(C(=O)O)c(=O)c2cnc(N3CCCC3)nc21`, the growth is 99.2%.

For the molecule `CC(C)(C)n1nnnc1C(Nc1nccs1)c1cc2cccc3ccc4cccc1c4c32` (stereo not given), the growth is -35.2% (active). Under `O=C1CC(c2ccc3c(c2)OCO3)c2ncn(-c3ccc(Cl)cc3)c2N1` (stereo not given) stands 13%; under `CCO/C=C1\SC(=S)N(c2cccc(C)c2)C1=O`, 102%; under `NS(=O)(=O)c1ccc(N/C=C/C(=O)c2cc3ccccc3oc2=O)cc1`, 90.4%. The same measure for `CNCCNc1nc2ccccc2c2c(=O)c3cc(F)ccc3oc12`: 59.1%; for `COc1ccc(C2=NNC(c3ccc(Oc4nc5c(c(=O)n(C)c(=O)n5C)n4C)c(OC)c3)C2)cc1` (stereo not given): 89.5%. Regarding `CCN(CC)CCOc1ccc(/C(=C(\C)c2ccc(F)c(OC)c2)c2ccc(Cl)cc2)cc1`, the growth was -15.7% (active). Take `Cc1nn(-c2ccccc2)c2nc(Cl)c(/C=C/C(=O)c3ccccc3)c(-c3ccccc3)c12`: the growth is 105%. Consider `Nc1ncc(-c2ccc3ncnc(N4CCc5cc(F)c(F)cc54)c3c2)cn1`, for which the growth was 4.19% (active). Regarding `CCOC(=O)C1=C(C)NC(SCc2cc(=O)oc3ccc(F)cc23)=N[C@@H]1c1cccc2ccccc12`, the growth was 113%. On to `CCSc1ccc2c(c1)N(CCCN1CCN(C)CC1)c1ccccc1S2`, for which the growth was -3.41% (active).

With `O=c1c2ccccc2sc2c(NCCCNCCO)nc3ccccc3c12`, the growth was -57.3% (active). On to `COc1ccc(-c2csc(NC(=O)c3cc(OC)c(OC)c(OC)c3)n2)cc1`, for which the growth is 86.8%. `N#Cc1c(N2CCOCC2)nc2sc3cc(Cl)ccc3n2c1=N`: the growth was 15.8%. The same measure for `COC1CC(OC(=O)c2ccc([N+](=O)[O-])cc2)C(COC(=O)c2ccc([N+](=O)[O-])cc2)O1` (stereo not given): 93.6%.

As to `CC(CN1CCN(CCOCCO)CC1)CN1c2ccccc2Sc2ccc(Cl)cc21` (stereo not given), the growth was 40.9%. The same measure for `O=S(=O)(Nc1cccc2cc(OS(=O)(=O)c3ccccc3)ccc12)c1ccccc1`: 13.4%; for `CN(C)C[C@@H]1CCn2cc(c3ccccc32)C2=C(C(=O)NC2=O)c2cn(c3ccccc23)CCO1`: 23.3%. The same measure for `N=C1N=C(N)CS1`: 103%; for `COc1cc(-c2csc(NC(=O)Nc3cc(C(F)(F)F)cc(C(F)(F)F)c3)n2)cc(OC)c1OC`: 4.77% (active); for `CS(=O)(=O)c1ccc(-c2nc3ccccc3n2CC(=O)N/N=C/c2ccccc2)cc1`: 112%. The same measure for `COc1cc(Cn2c(SCC(=O)Nc3ccc(Cl)cc3)nc3ccccc3c2=O)cc(OC)c1OC`: 47.1%.

Turning to `N#CC1C(=O)NC(c2ccccc2[N+](=O)[O-])c2sc3c(F)cccc3c21` (stereo not given), the growth was -49% (active). As for `CC1(C)OCC(COC(c2ccccc2)(c2ccccc2)c2ccccc2)O1` (stereo not given), the growth is 109%. The same measure for `CCCN1CN2C(=O)N3CN(CCC)CN4C(=S)N(C1)C2C34` (stereo not given): 107%.

`COc1cc2c(c(OC)c1OC)-c1cc(I)c(O)cc1[C@@H](NC(C)=O)CC2`: the growth is -32.9% (active). The same measure for `O=C1NC(=S)NC(=O)C1CC(=O)n1c(-c2ccccc2)nc2ccccc21`: 105%.
